Potency data for 27 compounds are collected here from PubChem BioAssay (NCATS).

Each structure is given as a SMILES string. Inconclusive results are not listed. A call without a number means that no potency is given here. Activity calls are given as the source filed them. The call rests on the fitted dose curve; in most records, active means well fitted cell-killing curve with a large enough effect; inconclusive means small, poorly fitted or top-dose-only effect, or effect the other way; inactive means no such curve, though single readings can be large or run the other way.
Potency means the concentration at half of the fitted maximal effect.

A short description of this experiment: Quantitative High-Throughput drug screen in 47 multiple myeloma cell lines against the NCATS MIPE library collection: KMS28BM_JCRB cell viability assay (AID 1919874). Further: nearly all actives have a fitted effect of over 35% in size. The following applies: CellTiter-Glo ATP, 48 h; series mostly up to 45.8 µM. An outline of the steps:
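Myeloma cells (500/well) treated with MIPE 4.0 compounds for 48 h at 37 °C, 5% CO2. Viability read as ATP via CellTiter-Glo luminescence after 5 min at RT; DMSO-only wells = 100%, media-only = 0% viability.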
(In ATP-based viability assays light output follows the ATP content of the culture.)
For the compound `CCN(CC)C(=O)c1ccc(C2=CC3(CCNCC3)Oc3cccc(O)c32)cc1`, the Potency entry was “inactive”.

For the compound `CC(C)N(CCNC(=O)CN1CCCC1=O)C(C)C`, the Potency entry was “inactive”.

Take `CC(N[C@H]1C[C@H]1c1ccccc1)c1ccc2c(c1)OCCO2` (some centres not stated): the Potency result is “inactive”.

With `C#C[C@]1(O)C=C[C@@H]2[C@@H]3CCC4=CC(=O)CC[C@@H]4[C@H]3CC[C@@]21CC`, the Potency result is “inactive”.

As for `O=c1cccc2n1CC1CNC[C@H]2C1`, the Potency is 5.26 µM (active).

`CC(=Cc1csc(C)n1)[C@@H]1C[C@H]2O[C@]2(C)CCC[C@H](C)[C@@H](O)[C@@H](C)C(=O)C(C)(C)[C@@H](O)CC(=O)O1`: the Potency result was “inactive”.

On to `C[C@]12CC[C@@H]3[C@@H](CCC4=CC(=O)CC[C@@H]43)[C@@H]1CC[C@@H]2OC(=O)CCc1ccccc1`, for which the Potency result is “inactive”.

In the case of `CCC(=O)OC1CCC2C3CCC4=CC(=O)CC[C@@]4(C)C3CC[C@]12C` (some centres not stated), the Potency entry was “inactive”.

For the compound `C=C[C@@H]1CN2CCC1C[C@@H]2[C@@H](O)c1ccnc2ccccc12` (some centres not stated), the Potency is 23.5 µM (active).

For `CC(=CCCC1=CCC(C2=CC(=O)OC2O)OC1O)CCC1=C(C)CCCC1(C)C` (configuration not stated), the Potency was 2.64 µM (active).

Turning to `CC(=Cc1csc(C)n1)[C@@H]1C[C@H]2O[C@@H]2CCC[C@H](C)[C@@H](O)[C@@H](C)C(=O)C(C)(C)[C@@H](O)CC(=O)O1`, the Potency entry was “inactive”.

Regarding `COC(=O)[C@@H](N)CCCN=C(N)N[N+](=O)[O-]`, the Potency entry was “inactive”.

As to `Cc1c(C(=O)Nc2cccc(C(F)(F)F)c2)cc(-c2ccccc2)n1CCCN1CCOCC1`, the Potency was 5.9 µM (active).

In the case of `CC[C@@H](C(N)=O)N1CCCC1=O`, the Potency result was “inactive”.

In the case of `COC1=CC(C)=C[C@@H](C)[C@@H](O)[C@@H](C)CC(C)=CC=C[C@H](OC)[C@H]([C@@H](C)[C@@H](O)[C@H](C)[C@@]2(O)C[C@@H](O)[C@H](C)[C@@H](C(C)C)O2)OC1=O`, the Potency is 20.9 µM (active).

With `CCCC[N+]1(C)[C@H]2CC(OC(=O)[C@H](CO)c3ccccc3)C[C@H]1[C@H]1O[C@H]12` (some centres not stated), the Potency entry was “inactive”.

For the compound `CCOC(=O)c1c(C(C#N)=CN)c2ccc(Cl)c(Cl)c2n1C`, the Potency result was “inactive”.

Take `COc1cc([C@@H]2c3cc4c(cc3[C@@H](O)C3COC(=O)C32)OCO4)cc(OC)c1O` (some centres not stated): the Potency is 0.0033 µM (active).

Turning to `C[C@@]12OC(=O)[C@]1([C@@H](O)[C@@H]1C=CCCC1)NC(=O)[C@H]2CCCl`, the Potency was 0.0093 µM (active).

Take `COc1ccc(CC2NCCc3cc(OC)c(OC)cc32)cc1OC` (configuration not stated): the Potency entry is “inactive”.

`C[C@@H]1O[C@@H](O[C@@H]2C=C3CC[C@@H]4[C@@H](CC[C@]5(C)[C@H](c6ccc(=O)oc6)CC[C@@]45O)[C@@]3(C)CC2)[C@H](O)[C@H](O)[C@H]1O`: the Potency was 0.0083 µM (active).

Take `Cc1nc(-c2ccc(-c3ccc(C(=O)N4CCc5cc6c(cc54)C4(CCN(C)CC4)CO6)cc3)c(C)c2)no1`: the Potency entry is “inactive”.

For the compound `CC(C)(C)[C@]1(O)C[C@@H]2OC(=O)C[C@@]23C(=O)O[C@@H]2OC(=O)[C@H](O)C213` (some centres not stated), the Potency result was “inactive”.

For the compound `O=C(Oc1ccc([N+](=O)[O-])cc1)N1CCC(C(O)(c2ccc3c(c2)OCO3)c2ccc3c(c2)OCO3)CC1`, the Potency result is “inactive”.

`C=C1C[C@H]2[C@H]3CCC(=O)[C@@]3(C)CC[C@@H]2[C@@]2(C)C=CC(=O)C=C12`: the Potency result is “inactive”.

In the case of `N=c1c2c(-c3ccccc3)c(-c3ccccc3)n(Cc3ccccc3)c2ncn1C1CCC(O)CC1` (configuration not stated), the Potency was 3.32 µM (active).

For the compound `O=C(NCC1CCOCC1)c1cnc(Nc2ccc(Cl)cc2Cl)nc1C(F)(F)F`, the Potency entry is “inactive”.
